# Target: AT4G31550 (Arabidopsis thaliana, UniProt Q9SV15 228-325)
# Test: DPI-ELISA; DPI-ELISA, streptavidin 384-well plate, 1-2 pmol biotinylated dsDNA per well, crude native E. coli extract, anti-His detection; buffer as in Brand et al. [46],; high values mean tight binding
# Conditions: tags: C-terminal His (pET-DEST42); label: 5' biotin on forward strand; dsDNA, one strand shown
# Sequence of AT4G31550 (Q9SV15 228-325): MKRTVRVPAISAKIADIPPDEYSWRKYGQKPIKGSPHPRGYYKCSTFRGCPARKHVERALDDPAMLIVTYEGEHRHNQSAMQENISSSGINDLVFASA
row,Sequence,binding signal
1,AAAAAAACGGTGTCATAGTATTAGTGAAAA,0.585 ± 0.134 absorbance
2,AAAAAATTTCTCCTTCTTTGTTCTTCAAAA,0.66 ± 0.141 absorbance
3,AAAAAAGGTAATGCCGGTCCCAGTATAAAA,0.525 ± 0.0778 absorbance
4,AAAAAAGTCTAGTCGTAAAAA,0.595 ± 0.0778 absorbance
5,AAAAAACTAACCGTCGCAGGCGTGTGAAAA,0.715 ± 0.134 absorbance
6,AAAAAATTTGGTCTTCGTCCTCGCTTAAAA,0.9 ± 0.0707 absorbance
7,AAAAAAGCTTCTCATGTTGTCTTAGGAAAA,0.695 ± 0.177 absorbance
8,AAAAAATATGTTTTCGCTTTATTCTTAAAA,0.52 ± 0.099 absorbance
9,AAAAAACGGAAGATCGTGACTGCTAGAAAA,0.715 ± 0.0354 absorbance
10,AAAAAACACTTAACTGAGTGGGATTGAAAA,0.705 ± 0.134 absorbance
11,AAAAAATTCGTTTTTCGTCTTTCATTAAAA,0.7 ± 0.156 absorbance
12,AAAAAATGAATCAATTTTTGGGCTTTAAAA,0.52 ± 0.113 absorbance
13,AAAAAATTCTTACTTTTGTCTTTACTAAAA,0.79 ± 0.156 absorbance
14,AAAAAACAGGCCGATTCCGATCCCGGAAAA,0.535 ± 0.0919 absorbance
15,AAAAAAGCTCGTCTCCGCCTCCTGCTAAAA,0.785 ± 0.262 absorbance
16,AAAAAATTAGACGCTACACTTACGGTAAAA,0.665 ± 0.106 absorbance
17,AAAAAACGCCGGACAATCAGGCGCTCAAAA,0.625 ± 0.177 absorbance
18,AAAAAAGTGTGTGGCTCAGGATTCCCAAAA,0.55 ± 0.0849 absorbance
19,AAAAAACCCTAACGAATGCTTTTCGGAAAA,0.66 ± 0.0849 absorbance
20,AAAAAACTCGCGCTTGCATCTGTGCGAAAA,0.555 ± 0.0636 absorbance
21,AAAAAATACGTCTACGTGGTTGTCGTAAAA,0.72 ± 0.127 absorbance
22,AAAAAATCATTTTATTTTGCCTTTCTAAAA,0.56 ± 0.127 absorbance
23,AAAAAACTACAACCTGCGCGGTGGTCAAAA,0.775 ± 0.0636 absorbance
24,AAAAAACCCTACATCGCATATAAGAGAAAA,0.675 ± 0.0212 absorbance

# — article PMC3795721, “Screening for Protein-DNA Interactions by Automatable DNA-Protein Interaction ELISA”
